Screening data as filed in PubChem.
Hits are enriched below; roughly 3.8% of the tested compounds scored in any of these assays.
Y pestis TopoI – Yersinia pestis topoisomerase I inhibitors, primary screen, biochemical, cleavage product accumulation, plate reader, single point; DNA topoisomerase I (Yersinia pestis CO92); Y. pestis Topo-I cleavage product accumulation; activity, % at 10 µM; 0.064% of 360,000 active; AID 504884, 2011; in the data active = activity above about 50%, passing the limit was not always enough
PrPC TRFRET – inhibitors of human cell surface prion protein PrPC, primary screen, cell-based, TR-FRET | Major prion protein (Homo sapiens), P04156 | inhibition, % at 13.8 µM | TR-FRET read-out | 0.43% of 370,000 active; in the data active = inhibition above about 24%; also: 0% = median of the test wells and 100% = reference compound wells
PrP UTR inh – inhibition of PrP 5' UTR reporter expression; cell-based PrP 5' UTR mRNA reporter, plate reader; inhibition, % (concentration not given with the values); 0.35% of 340,000 active; AID 488862, 2010; in the data active = inhibition above about 52%; also: 0 = median of the neutral control wells
Mtb hypoxia rep – PubChem AID 1159583; M. tuberculosis hypoxia-regulated fluorescent reporter, fluorescence; fluorescence inhibition, % (test concentration not listed); 0.1% of 300,000 active; in the data active = fluorescence inhibition mostly above about 23%, no sharp cut-off; inactive = mostly below about 17%
GDH-TPI inh – GDH-TPI coupling enzyme inhibitors, primary screen, artefact control for M. tuberculosis FBA inhibitor project, biochemical, absorbance, full deck. GDH-TPI coupled enzyme counterscreen, NADH absorbance. inhibition, % at 4.8 µM. 1.2% of 360,000 active. AID 588335, 2011; in the data active = inhibition above about 30%;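 also: 0% = DMSO wells and 100% = wells lacking the enzyme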
Mtb FBA inh – Mtb FBA enzyme inhibitors, primary screen, biochemical, fluorescence, strain H37Rv. purified M. tuberculosis FBA, fluorescence read-out. inhibition, % at 1 µM. 2.3% of 360,000 active. AID 588726, 2011; in the data active = inhibition above about 27%;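 also: 0% = vehicle and 100% = reference inhibitor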
Target sequence (P9WQA3 whole entry, looked up): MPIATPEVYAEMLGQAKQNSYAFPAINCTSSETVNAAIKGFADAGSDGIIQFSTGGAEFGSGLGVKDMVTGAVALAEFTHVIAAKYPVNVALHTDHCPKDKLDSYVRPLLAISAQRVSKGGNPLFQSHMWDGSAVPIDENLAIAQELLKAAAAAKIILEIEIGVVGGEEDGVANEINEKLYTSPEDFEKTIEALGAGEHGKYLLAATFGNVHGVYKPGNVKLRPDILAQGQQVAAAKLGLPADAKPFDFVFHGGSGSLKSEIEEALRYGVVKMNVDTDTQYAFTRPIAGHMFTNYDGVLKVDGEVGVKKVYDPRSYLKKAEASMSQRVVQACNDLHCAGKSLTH
* = called active by the depositor; · = not tested or not shown; + = active, no number.

SMILES | Y pestis TopoI | PrPC TRFRET | PrP UTR inh | Mtb hypoxia rep | GDH-TPI inh | Mtb FBA inh
O=C1N/C(=N/N=Cc2ccccc2)SC1(c1ccccc1)c1ccccc1 | · | · | · | 12 | · | ·
O=c1[nH]c(=S)n(C2CC2)c(O)c1/C=N/Nc1ccccc1 | 0 | -6 | -35 | · | 19 | -5
O=C(NCCn1c(C(F)(F)F)nc2ccccc21)C1CCCN1c1nc(CN2CCCCC2)cs1 (stereo not drawn) | · | · | · | 18 | · | ·
O=C(CNc1ccc2ccccc2c1)NN=Cc1ccncc1 | · | · | · | -18 | · | ·
CN(C)c1ccc(C=c2c3cc([N+](=O)[O-])ccc3n3c2cc(-c2ccccc2)[n+]3C)cc1 | -50 | 3 | -20 | · | 42* | -3
Cc1ccc(C)c(OCC(=O)NN=Cc2cccn2C)c1 | · | · | · | 14 | · | ·
CCOc1ccccc1NC(=O)C(=O)C=C(O)c1cc(OC)ccc1OC | · | · | · | 4 | · | ·
COC(=O)c1ccc(CNC(=O)CCc2c[nH]c3ccccc23)cc1 | -8 | 1 | -17 | 5 | -2 | -1
COc1ccc(C2C=CCN(C(=O)C3CC3)C(Cc3ccccc3)C(=O)N2Cc2ccc(F)cc2)cc1 (stereo not drawn) | · | · | · | 4 | · | ·
CCC(=O)N1CC2(CC(c3cccc([N+](=O)[O-])c3)=NO2)CC1C(=O)NCC(N)=O (stereo not drawn) | · | · | · | 11 | · | ·
COC(=O)C1CSC(C(=O)OC)N1C(=O)Nc1ccc(Cl)cc1 (stereo not drawn) | 4 | 1 | -10 | · | 10 | 103*
CC(=NNc1c([N+](=O)[O-])c(C)nn1C)c1ccc(F)cc1F | · | · | · | 10 | · | ·
COc1ccc(-c2ccc(C#N)c(OC)n2)cc1 | 1 | 5 | -17 | 5 | 18 | +
Cc1ccc(NC(=O)c2sc3nc(N4CCOCC4)c4c(c3c2N)CC(C)(C)OC4)cc1 | -5 | 5 | -20 | · | 9 | 3
Cc1cc(N2CCN(C)CC2)nc2ccc(NC(=S)NC3CC3)cc12 | -11 | -7 | -5 | 4 | 35* | 12
CN(NC1OC(=O)c2ccccc21)c1ccc(Cl)cc1[N+](=O)[O-] (stereo not drawn) | -3 | -7 | -5 | 21 | 39* | -3
Cc1cccc(C2=NN(c3ccc(Br)cc3)[C@@H](C(=O)N3CCOC3=O)[C@@H]2c2ccc(Cl)cc2)c1 | -7 | · | -23 | 6 | 1 | 70*
CN(C)C(=O)COC(=O)c1cc(Cl)cc(Cl)c1N | -3 | -2 | -19 | 5 | 5 | 127*
COc1cc(/C=C/c2nc3ccccc3c(=O)n2-c2cccc(O)c2)ccc1O | 5 | 0 | -3 | 4 | 47* | -4
COC(=O)c1c(-c2ccc(S(C)(=O)=O)cc2)sc2cc(OC)ccc12 | 35 | -17 | -53 | 9 | 13 | 190*
C/C(=N\NC(=O)c1nc2ccccn2c1C)c1cc2ccccc2o1 | -8 | 5 | -21 | · | 33* | 1
Cc1cc(=O)oc2c3c(cc(OCC(=O)NCc4ccco4)c12)OC(C)(C)CC3 | 21 | 16 | -17 | · | 13 | +
COc1cc(/C=N/NC(=O)c2ccc(-n3cccc3)cc2)ccc1O | -8 | 3 | -23 | · | 43* | -2
COc1cc(OC)c2cc(C(=O)N/N=C/c3cccc(OC)c3O)[nH]c2c1 | -20 | 9 | 11 | · | 43* | 6
CCC(C)Sc1ccc(C2N[C@@](Cc3ccccc3)(C(=O)OC)C3C(=O)N(CC)C(=O)C23)cc1 (stereo partly drawn) | · | · | · | 18 | · | ·
SMILES | Y pestis TopoI | PrPC TRFRET | PrP UTR inh | Mtb hypoxia rep | GDH-TPI inh | Mtb FBA inh
Cc1ccc(-c2ccc(C=NNC(=O)CN3CCCC3)o2)cc1Cl | · | · | · | 7 | · | ·
Cc1ccc(S(=O)(=O)/N=C2/NC(=O)/C(=C/c3ccncc3)S2)cc1 | · | -4 | · | 15 | · | ·
Clc1ccsc1-c1ccnc(-n2cccc2)n1 | 2 | 5 | -5 | 14 | 3 | 7
O=c1[nH]cccc1-c1nc2ccccc2n1Cc1cccc(Cl)c1 | 7 | 3 | -19 | -2 | 3 | 135*
CC(C)N1CC=C2C(C#N)=C(N)C(C#N)(C#N)C(c3ccccc3)C2C1 (stereo not drawn) | -1 | -16 | 13 | 14 | 1 | +
C[C@@]12C(=O)Nc3cc(F)c(F)cc3C(=O)N1C1c3ccccc3OCC1C2c1ccccc1 (stereo partly drawn) | · | · | · | -8 | · | ·
C#CCCc1ccccc1C=[N+](C)[O-] | · | · | · | -3 | · | ·
COc1cc(C(=O)N/N=C/c2cc([N+](=O)[O-])cs2)cc(OC)c1OC | -3 | -14 | 2 | · | 36* | -4
Cc1cccc(NC(=S)N/N=C/c2cccc([N+](=O)[O-])c2)c1 | -5 | · | -26 | · | 33* | 2
CC(=O)Oc1ccc2c(=O)c(-c3ccccc3)coc2c1 | 9 | 8 | -69 | 4 | 0 | 15
Cc1ccc(-c2cc(C(=O)NN=Cc3c[nH]c4ccccc34)n[nH]2)o1 | · | · | · | 13 | · | ·
CC1(C)Cc2c(c(N3CCOCC3)nc3sc(C(N)=O)c(N)c23)CO1 | -7 | 0 | -11 | 19 | 32* | 19
CCOC(=O)c1sc2c(c1C)C(c1cccs1)C1=C(CCCC1=O)N2 (stereo not drawn) | -4 | 4 | -14 | · | 11 | +
Cc1cc(=O)oc2c3c(cc(OCC(=O)NCCCn4ccnc4)c12)OC(C)(C)CC3 | 1 | -1 | -37 | · | 12 | +
CN1CCc2c(sc3nc(SCC(=O)N4CCCCC4)n(-c4ccccc4)c(=O)c23)C1 | -1 | 0 | -7 | -5 | 39* | 21
N#Cc1ccc(NCC(=O)N2CCN(S(=O)(=O)c3ccccc3)CC2)cc1 | -3 | 5 | -8 | 43* | 9 | 7
Cc1cc(N/N=C/c2ccccc2)nc(N)n1 | 1 | 1 | -17 | · | 42* | 1
COc1ccc(-n2c(=C(C#N)C(=O)NCCN3CCOCC3)sc(=Cc3cccs3)c2=O)cc1 | · | · | · | 7 | · | ·
CC(C)(C)NC(=O)COC(=O)c1ccc(NC(=O)CC#N)cc1 | -14 | -6 | -31 | 18 | -2 | 1
C=CCNC(=O)c1c(N)n(Cc2ccco2)c2nc3ccccc3nc12 | 18 | 1 | -18 | 2 | 11 | 113*
COCCN1CCn2c(nc3cc(NC(=O)NC4CCCCC4)ccc32)C1 | 12 | -1 | -8 | 10 | 4 | 94*
COCC=CC1=CC2=CC(=O)C(C)(OC(=O)C3CCCC3)C(=O)C2=CO1 (stereo not drawn) | · | · | · | 15 | · | ·
Cc1ccc(O)c(C=NNC(=O)c2[nH]ncc2Br)c1 | · | · | · | 7 | · | ·
CCc1ccccc1NC(=S)N=C(N)Nc1nc(C)c2cc(C)ccc2n1 | · | · | · | 0 | · | ·
O=C(Cn1cc(C=NNC(=O)c2cccc(C(F)(F)F)c2)c2ccccc21)Nc1ccc(F)cc1 | · | · | · | 9 | · | ·
Cc1oc2cc3oc(=O)c(CCC(=O)NC4CC4)c(C)c3cc2c1C | -2 | 3 | -19 | · | 11 | 9
O=C(CCCO)CCCCCCCCCC1NC(CO)C(O)C1O (stereo not drawn) | · | · | · | 0 | · | ·
